Bioassay records as filed in PubChem.
Pf Dd2 inh = qHTS Primary assay for Inhibitors of Plasmodium falciparum Dd2 growth in vitro; P. falciparum Dd2 growth, SYBR Green, 72 h; Potency, µM (titrated, usually from 28.9 µM), for the others: top-dose activity, negative = inhibition, usual class: inhibitors; 120,000 tested, 4.3% active; AID 1347417, 2020; active = well fitted inhibition curve with a large enough effect;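 also: plate controls were DMSO vehicle for no effect and reference drug for full effect; nearly all actives have a fitted effect of over 65% in size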
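Infected erythrocytes (Dd2, 0.3% parasitemia, 2.5% hematocrit final) are added to compound in RPMI-1640/Albumax II medium, grown 72 h at 37C in low oxygen, then lysed with saponin/Triton-X containing SYBR Green and read by fluorescence.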
Numbers without * were called inactive; i = inactive; [ ] = another dose, or the depositor's remark. The sample as a whole holds a higher share of hits than the screen did. Potency is read from the fitted curve at half-maximal effect.

SMILES	Pf Dd2 inh
COc1ccc(-c2cc(C(=O)NCc3cnn(C)c3)c3c(c2)N(C)CCO3)cc1	i
Cc1cc(C(=O)N2c3ccccc3CC2c2nnc(C(C)C)o2)nn1C (configuration not stated)	i
Cc1nn(C)cc1CN(C)C(=O)c1cc2cn(C(C)C)cc2s1	-3%
COc1ccccc1CN1Cc2cc(NC(=O)Cc3cccs3)ccc2OC(C)C1=O (configuration not stated)	i
Cc1nc(C)c(C(=O)N2CCC(N3C(=O)C4(CCCCC4)C3c3ccccc3)CC2)s1 (configuration not stated)	13µM*
O[C@]12CCNC[C@H]1CN(Cc1cccc(-c3ccccc3)c1)CC2	8.9µM*
O=C1CCN(C(=O)c2ccco2)CCCC(C(=O)NCc2ccccc2)CCN1 (configuration not stated)	-13%
Cc1ccc(CN2CCCCC23Cc2ccccc2CNC3=O)cc1C (configuration not stated)	7.9µM*
Cc1ccccc1OCc1ccc(-c2nc(C#N)c(N3CCN(c4ccccc4)CC3)o2)o1	11µM*
CC1(C(=O)O)CCN(C(=O)c2ccc(C(F)(F)F)cc2)CC1	9%
COC(=O)C1=CN(CC(=O)Nc2cccc(C)c2C)S(=O)(=O)N=C1C	42%
COc1ccc(-n2nc(C3CCCN(C(=O)c4ccc(Cl)nc4)C3)[nH]c2=O)cc1 (configuration not stated)	-2%
c1nc(N2CCOCC2)c2c3c(sc2n1)CN(CC1CCCCC1)CC3	2.8µM*
O=C(NCc1cc2n(n1)CCNC2)C1CCCN(c2ccccn2)C1 (configuration not stated)	-11%
CCCNS(=O)(=O)c1cc(-c2nn3c(C)nnc3c3ccccc23)ccc1C	-13%
O=[S+]1([O-])NCC2(CCN(Cc3ccc(F)cc3)CC2)Nc2ccccc21	8.9µM*
COc1ccc(C(=O)CN2C(=O)N(c3cc(C)ccc3C)S(=O)(=O)c3ccccc32)cc1	i
CC(C)N1CC2CCC(C1)N2Cc1cccc(C#N)c1	-8%[44.1 µM]
CC1CCCN(C(=O)c2ccc(CSc3nc4ccncc4n3Cc3ccccc3)cc2)C1 (configuration not stated)	11µM*
COc1cc(C(=O)Nc2ccc3nc(SCc4ccccc4)sc3c2)cc(OC)c1OC	i
COCC1CN(C(C)=O)CC12CCN(S(=O)(=O)c1cccs1)CC2 (configuration not stated)	-5%
COc1cc2c(cc1OC)C(CC(=O)O)N(C(=O)Nc1cc(OC)c(OC)c(OC)c1)CC2 (configuration not stated)	i
COCCc1noc(C2CN(C(=O)c3cn(C)cn3)C2)n1	11%
CC1(C(=O)N2C[C@@H](Oc3cccnc3)C[C@H]2C(=O)N2CCCC2)CCCCC1	i
Cc1ccc(O)c(NC(=O)c2cc(-c3ccccc3O)no2)c1	2.2µM*
SMILES	Pf Dd2 inh
COc1ccccc1NC(=O)CC(c1cc(OC)c(OC)c(OC)c1)N1Cc2ccccc2C1=O (configuration not stated)	i
COc1ccc2ccc(OCc3nc(C(=O)NCc4csc(N)n4)co3)cc2c1	-20%
CN(CC1CCOCC1)C(=O)c1cc(F)ccc1Cl	12%
Cc1ccc(-c2nnc([C@H]3CCN(Cc4ccc(CO)o4)C3)o2)cc1	i
O=C1NC(=NC2CCCC2)C2(CCCN([S+](=O)([O-])c3cccs3)C2)N1c1cccnc1 (configuration not stated)	-2%
O=C(Cc1ccc(F)cc1)Nc1ccc2ncnc(N3CCCC3)c2c1	-20%
COc1ccc(C(=O)NCCC2CCN(C(=O)Nc3ccc(F)cc3)CC2)cc1OC	i
O=C1NC2(CCN(C(=O)C3CCCC3)CC2)COc2ccccc21	-19%[44.1 µM]
COc1ccc(CCC(=O)N[C@@H]2CN(c3ncccn3)C[C@H]2CO)cc1	i
COc1ccc(C)cc1NC(=O)c1oc2ccc(S(=O)(=O)N3CCCCC3)cc2c1C	34%
CCCC1=Nc2cc(C(=O)NC3CCCCC3)ccc2Sc2ccc(C)cc21	10µM*
COc1ccc(C)cc1NC(=O)c1ccc2c(SCC(=O)O)c3c(nc2c1)CCCC3	-29%
CN(Cc1ccccc1C(F)(F)F)Cc1cccn1C	16%[44.1 µM]
Cc1cn2nc(C(=O)N3CCN(c4ccccc4)CC3)cc2c(N2CCCC2)n1	i
